Composite z-score and z-score data for 14 molecules are collected here from PubChem BioAssay.

Assay [1] in a line: anti-His antibody binders, primary screen, artefact control for SMM control protein annotation, biochemical, small-molecule microarray, 635 nm fluorescence (AID 1128).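 Also: score merges feature fluorescence with signal-to-noise for each printed compound spot.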 Particulars: anti-His Alexa647 antibody binding, higher = more signal.
For assay [2], the system named is Human papillomavirus type 1a E7 protein (residues 1-88). Description: HPV1a E7 small-molecule binders, primary screen, biochemical, small-molecule microarray, residues 1-88, 635 nm (AID 1129). Particulars: small-molecule microarray binding, fluorescence 635 nm; higher = more signal.
Assay [3] concerns the target Focal adhesion kinase 1 (Homo sapiens) (UniProt Q05397). The experiment in a line: small-molecule microarray binders of FAK, primary screen, biochemical, 635/667 nm fluorescence, BSA, DTT (AID 1130).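 Also: composite of spot emission at 667 nm and signal to noise over triplicate slides.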 The note with it: PTK2 binding, 635 nm fluorescence, higher = more signal.
Assay [4] deals with Fibrinogen (Alexa647-labelled). Description: fibrinogen binders on compound microarrays, profiling panel, artefact control for SMM control-protein annotation, biochemical, small-molecule microarray, 635/667 nm fluorescence (AID 1131).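 Also: z-score merges 667 nm fluorescence with per-spot signal-to-noise over triplicate slides.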 The note with it: fibrinogen-A647 binding fluorescence, higher = more signal.
Assay [5] concerns the target Follistatin (Homo sapiens) (UniProt P19883). Description: follistatin binders on small-molecule microarrays, primary screen, biochemical, small-molecule microarray, 635/667 nm fluorescence (AID 1132). Particulars: FST binding, 635 nm fluorescence, higher = more signal.
Assay [6] deals with Fibroblast growth factor 2 (Homo sapiens) (UniProt P09038). The experiment in a line: FGF2 binders on small-molecule microarrays, primary screen, biochemical, small-molecule microarray, 635/667 nm fluorescence (AID 1133). Particulars: small-molecule microarray binding, FGF2, fluorescence 635/667; higher = more signal.
Fibroblast growth factor 2 (Homo sapiens), sequence (P09038 whole entry, looked up): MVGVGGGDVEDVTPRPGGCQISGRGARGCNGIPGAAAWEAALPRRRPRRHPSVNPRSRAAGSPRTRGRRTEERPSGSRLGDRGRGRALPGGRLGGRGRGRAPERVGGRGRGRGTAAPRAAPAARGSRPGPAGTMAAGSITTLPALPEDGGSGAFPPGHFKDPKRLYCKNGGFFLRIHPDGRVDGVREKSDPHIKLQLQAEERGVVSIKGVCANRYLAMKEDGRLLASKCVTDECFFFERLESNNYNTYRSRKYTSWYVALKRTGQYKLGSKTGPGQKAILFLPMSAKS
A short description of assay [7]: mitochondrial membrane potential change in A549 cells, profiling panel, cell-based, JC-1 fluorescence, basal, 24 h, 100 nL (AID 1138).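 Also: A549 lung adenocarcinoma cells under basal conditions with no added stimulus; test concentration not given here.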 The note with it: higher = more signal.
In a further assay the test system is Lefty1. The experiment in a line: Lefty1 binders on small-molecule microarrays, primary screen, biochemical, small-molecule microarray, 635/667 nm fluorescence (AID 1139). Particulars: small-molecule microarray binding, fluorescence 635/667; higher = more signal.
The test system of assay [8] is wheat germ agglutinin (Triticum aestivum), Alexa647-labelled. The experiment in a line: wheat germ agglutinin binders on compound microarrays, profiling panel, artefact control for SMM control-protein annotation, biochemical, small-molecule microarray, 635/667 nm fluorescence (AID 1140).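 Also: score merges 667 nm feature emission with signal to noise over triplicate slides.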 Particulars: WGA-A647 binding, 635 nm fluorescence, higher = more signal.
Assay [9] concerns the target Luciferin 4-monooxygenase (Photinus pyralis) (UniProt P08659). Description: firefly luciferase enzyme inhibitors, primary screen, biochemical, luminescence, purified enzyme, 2006 set (AID 1141).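 Also: cell-free assay with purified firefly luciferase at 100 ng per well in PBS; test concentration not given here.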 Particulars: SteadyGlo luminescence, 30 min, higher = more signal, called active from +8 up or from −8 down.

Molecules are shown by their SMILES. The source made the active and inactive calls.

Focal adhesion kinase 1 (Homo sapiens), sequence (Q05397 whole entry, looked up): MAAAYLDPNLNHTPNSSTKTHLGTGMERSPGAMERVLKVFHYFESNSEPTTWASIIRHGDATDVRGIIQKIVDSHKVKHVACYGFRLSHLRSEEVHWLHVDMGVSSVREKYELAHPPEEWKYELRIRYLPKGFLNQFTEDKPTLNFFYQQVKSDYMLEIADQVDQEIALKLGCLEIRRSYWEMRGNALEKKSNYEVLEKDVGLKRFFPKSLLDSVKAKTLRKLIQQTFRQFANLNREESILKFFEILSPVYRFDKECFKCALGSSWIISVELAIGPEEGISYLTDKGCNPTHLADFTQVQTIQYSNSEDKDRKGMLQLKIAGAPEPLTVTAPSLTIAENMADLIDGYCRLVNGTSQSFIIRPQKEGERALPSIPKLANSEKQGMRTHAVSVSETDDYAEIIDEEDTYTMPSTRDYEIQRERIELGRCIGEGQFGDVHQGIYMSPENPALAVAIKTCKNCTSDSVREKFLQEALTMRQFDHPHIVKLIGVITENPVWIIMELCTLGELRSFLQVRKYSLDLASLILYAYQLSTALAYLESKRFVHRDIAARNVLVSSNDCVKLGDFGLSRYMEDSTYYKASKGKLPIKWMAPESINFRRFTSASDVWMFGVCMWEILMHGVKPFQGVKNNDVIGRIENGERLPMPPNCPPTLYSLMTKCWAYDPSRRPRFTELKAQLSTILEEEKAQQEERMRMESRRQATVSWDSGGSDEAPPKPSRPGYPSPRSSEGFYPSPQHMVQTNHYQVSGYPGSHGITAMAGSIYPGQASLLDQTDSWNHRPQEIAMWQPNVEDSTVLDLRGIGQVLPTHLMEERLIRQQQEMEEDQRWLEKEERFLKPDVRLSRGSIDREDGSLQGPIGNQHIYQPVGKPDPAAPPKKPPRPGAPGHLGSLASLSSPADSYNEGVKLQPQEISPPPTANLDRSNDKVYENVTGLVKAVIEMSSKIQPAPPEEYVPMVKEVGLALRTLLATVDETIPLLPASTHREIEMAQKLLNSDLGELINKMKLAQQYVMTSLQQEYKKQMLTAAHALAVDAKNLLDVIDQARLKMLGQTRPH
Luciferin 4-monooxygenase (Photinus pyralis), sequence (P08659 whole entry, looked up): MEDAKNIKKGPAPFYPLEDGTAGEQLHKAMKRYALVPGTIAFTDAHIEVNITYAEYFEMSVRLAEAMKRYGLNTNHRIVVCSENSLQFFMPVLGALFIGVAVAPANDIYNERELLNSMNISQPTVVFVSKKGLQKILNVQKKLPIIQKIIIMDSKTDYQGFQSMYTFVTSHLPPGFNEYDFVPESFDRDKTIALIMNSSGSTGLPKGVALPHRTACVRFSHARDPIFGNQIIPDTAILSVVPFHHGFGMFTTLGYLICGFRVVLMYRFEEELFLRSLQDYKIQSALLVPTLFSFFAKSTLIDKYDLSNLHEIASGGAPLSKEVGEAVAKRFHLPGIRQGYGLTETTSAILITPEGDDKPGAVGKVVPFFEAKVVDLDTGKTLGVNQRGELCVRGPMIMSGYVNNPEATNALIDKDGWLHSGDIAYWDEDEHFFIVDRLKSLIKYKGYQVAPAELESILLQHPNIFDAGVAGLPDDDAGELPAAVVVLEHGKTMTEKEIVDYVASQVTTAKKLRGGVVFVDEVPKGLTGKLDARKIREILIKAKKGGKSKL
Follistatin (Homo sapiens), sequence (P19883 whole entry, looked up): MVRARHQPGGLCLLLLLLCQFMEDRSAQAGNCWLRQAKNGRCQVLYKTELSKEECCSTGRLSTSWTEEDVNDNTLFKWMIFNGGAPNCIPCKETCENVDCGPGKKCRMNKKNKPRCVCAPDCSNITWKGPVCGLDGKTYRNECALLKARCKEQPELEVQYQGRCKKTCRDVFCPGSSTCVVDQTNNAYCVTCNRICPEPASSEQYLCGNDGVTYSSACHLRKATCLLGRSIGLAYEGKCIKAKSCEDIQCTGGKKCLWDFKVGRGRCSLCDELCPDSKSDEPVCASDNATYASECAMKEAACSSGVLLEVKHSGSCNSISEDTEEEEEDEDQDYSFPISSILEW

For the molecule `COC(=O)c1ccc(OC)c(/C=C\CC(OC(=O)c2ccncc2)c2ccccc2)c1` (stereo not given), the composite z-score in assay [1] is 0.429; in [2], -0.0099; in [3], -0.111; in assay [4], -0.237; in [5] it was 1.1; in [6] it was 1.22. For the same molecule, the composite z-score turned out to be 0.904 in the assay with Lefty1 and 0.947 in assay [8]. Further, the z-score is 1.64 in [7] and -1.89 (inactive) in assay [9].
As to `CCOC(=O)C1=CCC(c2ccncc2)N(S(=O)(=O)c2ccc(C)cc2)C1` (stereo not given), the composite z-score stood at 0.871 in assay [1]; 1.25 in assay [2]; 1.5 in assay [3]; 1.01 in assay [4]; 0.844 in assay [5]; 0.454 in [6]. In addition, the composite z-score was 0.353 in the assay on Lefty1 and 0.829 in assay [8]. Besides, the z-score in assay [7] was -0.497; in assay [9], -0.786 (inactive).
As for `CN1C(=O)C2C=CC(C(O)c3ccc([N+](=O)[O-])cc3)N(Nc3ccccc3)C2C1=O` (stereo not given), the composite z-score in assay [1] was 0.358; in assay [2], 1.23; in [3] it was 0.36; in assay [4] it was 0.999; in [5] it was 1.26; in assay [6] it was 0.531. Besides, the figures for the composite z-score (in the assay on Lefty1; in assay [8]) were 0.0022 and 1.04, respectively. Moreover, the values for the z-score in assay [7] and in assay [9] were -0.387 and -0.53 (inactive), respectively.
Take `CN1C(=O)C2CC=C(C3=CCO[C@@H]3[C@H]3CCCN3S(=O)(=O)c3ccccc3[N+](=O)[O-])CC2C1=O` (stereo not given in full): the composite z-score is -0.354 in assay [1]; -0.342 in assay [2]; -0.244 in [3]; 0.533 in assay [4]; 0.0289 in [5]; 0.159 in assay [6]. The composite z-score with Lefty1 was -0.106; in assay [8], -0.0718. Further, the z-score in assay [7] was 0.0911; in assay [9] it was 0.294 (inactive).
For `C=C(COC)/C(=C/C[C@@H](OC(C)=O)c1cccc(OCCO)c1)c1cnc2ccccc2c1`, the composite z-score in assay [1] was 0.309; in assay [2], 0.75; in [3] it was -0.012; in assay [4], -0.657; in [5], 1.42; in [6] it was 1.2. In addition, the figures for the composite z-score (in the assay on Lefty1; in assay [8]) were 1.24 and 1.04, respectively. Also, the results for the z-score in [7] and in assay [9] were 0.031 and -1.11 (inactive), respectively.
Consider `CCOC(=O)C[C@H]1[C@H](OC(=O)c2ccc(-c3ccccc3)cc2)[C@@H](NC(=O)c2ccc(-c3ccccc3)cc2)c2cc(OCCCO)ccc2N1C(=O)c1ccccc1`, for which the composite z-score turned out to be 0.0004 in assay [1]; 1.09 in [2]; 1.03 in assay [3]; 0.856 in assay [4]; 0.627 in assay [5]; 0.64 in assay [6]. In addition, the composite z-score in the assay on Lefty1 turned out to be 0.627; in [8], 0.792. Further, the figures for the z-score in [7] and in assay [9] were 0.392 and -0.339 (inactive), respectively.
`C=CC[C@]1(C(=O)NCCN2CCOCC2)N=C(c2ccc(OCCCO)cc2)O[C@H]1c1ccccc1`: the composite z-score in assay [1] is 0.566; in assay [2], 0.845; in [3], 0.0827; in [4], -0.212; in [5], 1.44; in [6] it was 1.8. For the same molecule, the composite z-score with Lefty1 came out at 0.918; in [8] it was 0.496. Further, the z-score is 0.654 in [7] and 0.601 (inactive) in [9].
Regarding `O=C1OCC=C[C@H]2OC34C=CCN(Cn5nnc6ccccc65)C(=O)[C@H]3N(CCO)C(=O)[C@@H]4[C@@H]12` (stereo not given in full), the composite z-score was 1.68 in assay [1]; -0.696 in assay [2]; -0.619 in [3]; -1.41 in [4]; -1.32 in assay [5]; -1.46 in assay [6]. For the same molecule, the composite z-score in the assay on Lefty1 was -1.17; in [8] it was -0.944. Besides, the z-score in [7] is -0.546; in assay [9], 0.0848 (inactive).
Consider `Cc1ccc(S[C@]2(C(=O)NCc3ccccc3)CC(=O)N(Cc3ccccc3C(F)(F)F)[C@@H]2c2ccc(CO)cc2I)cc1`, for which the composite z-score in assay [1] is 1.53; in assay [2], -0.645; in assay [3], 0.258; in assay [4] it was -0.201; in assay [5], 0.0443; in [6], -0.402. The composite z-score in the assay with Lefty1 was -1.25; in [8], 0.0776. Also, the z-score in assay [7] is 1.28; in assay [9], -0.913 (inactive).
Regarding `C=C(COC)/C(=C/C[C@@H](OC(=O)c1ccncc1)c1ccccc1OCCO)c1cnc2ccccc2c1`, the composite z-score in [1] was 1.27; in [2] it was 1.17; in assay [3] it was 0.276; in assay [4] it was 0.848; in [5], 1.47; in assay [6], 1.6. Further, the composite z-score turned out to be 1.56 in the assay with Lefty1 and 1.39 in assay [8]. Moreover, the z-score was 1.5 in assay [7] and -1.17 (inactive) in assay [9].
As for `CC(=O)NCCCC[C@@H]1NC(=O)[C@H]2C[C@@H](C(=O)NCCCCCN)[C@@H](c3ccc(O)cc3)N2C1=O`, the composite z-score turned out to be 2.49 in [1]; 1.21 in assay [2]; 0.948 in assay [3]; 0.653 in assay [4]; 1.12 in assay [5]; 1.13 in assay [6]. Moreover, the composite z-score in the assay with Lefty1 worked out at 0.944; in [8], 0.773. Also, the results for the z-score in assay [7] and in [9] were -0.109 and 0.148 (inactive), respectively.
For the molecule `CC[C@H]1C2=C3C(CC[C@H]4C(OCc5ccc(F)cc5C(F)(F)F)OC[C@](C)([C@@H]34)N(C(=O)OC(C)(C)C)C2)C(COC(C)=O)C1COC(C)=O` (stereo not given in full), the composite z-score in [1] is 1.3; in assay [2], 1.17; in assay [3] it was 0.178; in assay [4], 0.945; in assay [5], 0.165; in assay [6], -1.19. In addition, the composite z-score was -0.256 in the assay on Lefty1 and 0.509 in [8]. Further, the z-score in assay [7] was 1.74; in [9], 1.17 (inactive).
On to `COCCOC(=O)N1C(=O)[C@@]2(c3ccccc31)[C@H](C(=O)Nc1nc3ccccc3s1)[C@H]1C(=O)O[C@H](c3ccccc3)[C@H](c3ccccc3)N1[C@@H]2c1ccccc1OCCO`, for which the composite z-score in assay [1] is 1.55; in [2] it was 1.19; in assay [3], -0.0016; in [4], 0.941; in assay [5], 1.17; in assay [6], 0.676. Moreover, the composite z-score in the assay on Lefty1 is 0.42; in assay [8], 1.19. Moreover, the z-score in [7] is -2.3; in [9] it was -0.653 (inactive).
`N#Cc1ccc(NN2C(C(O)c3ccc(B(O)O)cc3)C=CC3CN(c4ccccc4)C(=O)C32)cc1` (stereo not given): the composite z-score in [1] is 0.48; in assay [2], -0.633; in assay [3], -0.508; in [4], 0.529; in [5] it was -0.0923; in assay [6], -0.436. The figures for the composite z-score (in the assay with Lefty1; in assay [8]) were -0.118 and 0.485, respectively. For the same molecule, the results for the z-score in [7] and in assay [9] were -0.408 and -1.24 (inactive), respectively.
